In PubChem BioAssay (NCATS):
Results filed as inconclusive are left out. A number with no mark means an inactive call. Active and inactive are the calls of the source. The call rests on the fitted dose curve; in most records, active means well fitted curve in the direction sought with a large enough effect; inconclusive means small, poorly fitted or top-dose-only effect, or another doubt; inactive means no such curve, though single readings can be large; an effect the other way counts as inactive or inconclusive.

Assays:
[1] = BET inhibitor-based combinations targeting novel dependencies in MECOM-rearranged (r) AML: SET-2 cell line (AID 2202231); conditions: SET-2 AML cells viability, CellTiter-Glo luminescence, 48 h; viability: active compounds read low, concentration not given here; further: nearly all actives have a fitted effect of over 35% in size;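 on viability: plate controls were DMSO treated cells for no effect and wells without cells for full effect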
In short: (§1)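 Readout: CellTiter-Glo luminescence. Exposure: 48 h, 11 concentrations, 500 cells/well. Metric: AUC and within-line Z-AUC after DMSO/empty-well normalization.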

[2] = BET inhibitor-based combinations targeting novel dependencies in MECOM-rearranged (r) AML: OCI-AML3 cell line (AID 2202232); conditions: Potency: OCI-AML3 viability; further: nearly all actives have a fitted effect of over 35% in size;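 on viability (% of control): series mostly up to about 46 µM; plate controls were DMSO vehicle wells for no effect and wells without cells for full effect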
In short: as §1

[3] = BET inhibitor-based combinations targeting novel dependencies in MECOM-rearranged (r) AML: MV-4-11 cell line (AID 2202233); further: nearly all actives have a fitted effect of over 45% in size;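 on viability, % of control: plate controls were DMSO for no effect and blank wells for full effect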
In short: (§2)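 Seeding density was 500 cells/well, and drug exposure lasted 48 hr under standard culture conditions. Read-out used CellTiter-Glo reagent with a 15 min room-temperature incubation before luminescence measurement; AUC and Z-AUC summarize the normalized responses.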

[4] = BET inhibitor-based combinations targeting novel dependencies in MECOM-rearranged (r) AML: HNT-34 cell line (AID 2202234); further: nearly all actives have a fitted effect of over 35% in size;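 on viability (% of control): plate controls were vehicle wells for no effect and cell-free wells for full effect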
In short: as §2

[5] = BET inhibitor-based combinations targeting novel dependencies in MECOM-rearranged (r) AML: UCSD-AML1 cell line (AID 2202235); further: nearly all actives have a fitted effect of over 40% in size;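 on viability (% of control): series mostly up to about 46 µM; plate controls were DMSO vehicle wells for no effect and blank wells for full effect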
In short: as §2

[6] = BET inhibitor-based combinations targeting novel dependencies in MECOM-rearranged (r) AML: AML-191 cell line (AID 2202236; further: nearly all actives have a fitted effect of over 35% in size;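 on viability (% of control): plate controls were vehicle wells for no effect and wells without cells for full effect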)
In short: as §1

[7] = BET inhibitor-based combinations targeting novel dependencies in MECOM-rearranged (r) AML: AML-194 cell line (AID 2202237; further: nearly all actives have a fitted effect of over 40% in size;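 on viability (% of control): plate controls were vehicle wells for no effect and wells without cells for full effect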)
In short: as §1
Potency means the concentration at half of the fitted maximal effect.

SMILES	Potency [1]	Potency [2]	Potency [3]	Potency [4]	Potency [5]	Potency [6]	Potency [7]	viability [1] [%]	viability (% of control) [2]	viability, % of control [3]	viability (% of control) [4]	viability (% of control) [5]	viability (% of control) [6]
COc1cc(OC)c(/C=C/S(=O)(=O)Cc2ccc(OC)c(OP(=O)(O)O)c2)c(OC)c1	132 nM (active)	118 nM (active)	132 nM (active)	105 nM (active)	118 nM (active)	118 nM (active)	118 nM (active)						
CN1C(=O)N[C@H](Cc2c[nH]c3c(Cl)cccc23)C1=O		inactive	37200 nM (active)	inactive	inactive	inactive		113					
CCCCCN(C)CCC(O)(P(=O)(O)O)P(=O)(O)O								124	118% [at 5.12 µM]	131% [at 5.12 µM]	109% [at 5.12 µM]	109% [at 5.12 µM]	111% [at 5.12 µM]
CN(C)CCCN=c1c2ccccc2n(C)c2[nH]c(=O)n(C)c(=O)c12	23500 nM (active)	18600 nM (active)	9340 nM (active)	23500 nM (active)	26300 nM (active)	18600 nM (active)							
Nc1nc(F)nc2c1ncn2C1OC(COP(=O)(O)O)C(O)C1O (stereo not drawn)	4680 nM (active)	18600 nM (active)	18600 nM (active)	16600 nM (active)	2630 nM (active)	6610 nM (active)	9340 nM (active)						
Cc1ccc(C(=O)N(CCCN)[C@@H](c2oc3cc(Cl)ccc3c(=O)c2Cc2ccccc2)C(C)C)cc1	166 nM (active)	26.3 nM (active)	37.2 nM (active)	13.2 nM (active)	14.8 nM (active)	46.8 nM (active)							
COc1ccnc2[nH]cc(C(=O)C(=O)N3CCN(C(=O)c4ccccc4)C[C@H]3C)c12		inactive	inactive	inactive	inactive	inactive		113					
C[C@@H]1C[C@H](N)C[C@H](c2ccncc2NC(=O)c2ccc(F)c(-c3c(F)cccc3F)n2)C1	18600 nM (active)	16600 nM (active)	5250 nM (active)	5250 nM (active)	132 nM (active)	10500 nM (active)	5900 nM (active)						
CCCCCCCCCCCCCCCCCCCCCCO		inactive	inactive	inactive	inactive	inactive	inactive	112					
C[C@H]1[C@H](C)CC[C@]2(C(=O)O)CC[C@]3(C)C(=CC[C@@H]4[C@@]5(C)CC[C@H](O)C(C)(C)[C@@H]5CC[C@]43C)[C@H]12		inactive	inactive	inactive	inactive	inactive	inactive	102					
COc1cc2c3c(n(CCCNCCO)c(=O)c2cc1OC)-c1cc2c(cc1C3=O)OCO2	148 nM (active)	93.4 nM (active)	59 nM (active)	59 nM (active)	74.2 nM (active)	166 nM (active)							
CC(C)(C)C(=O)N1N=CC[C@H]1c1ccccc1		inactive	inactive	inactive	inactive	inactive	inactive	112					
CN1C/C=C/CCOc2cccc(c2)-c2ccnc(n2)Nc2cccc(c2)C1	118 nM (active)	468 nM (active)	417 nM (active)	417 nM (active)	148 nM (active)	296 nM (active)	372 nM (active)						
CCCc1nc(C)c2c(=O)[nH]c(-c3cc(S(=O)(=O)N4CCN(CC)CC4)ccc3OCC)nn12		3720 nM (active)	inactive	inactive	inactive	inactive	inactive	114					
Cc1ccc(NS(=O)(=O)c2ccc3c(c2)C2C=CCC2C(c2ccc(C(=O)O)cc2)N3)cc1C (stereo not drawn)		inactive	inactive	inactive	inactive	inactive	inactive	109					
C=C[C@H]1CN2CCC1C[C@@H]2C(O)c1ccnc2ccc(OC)cc12 (stereo partly drawn)		inactive	18600 nM (active)	inactive	inactive	inactive	inactive	103					
CC[C@@]1(O)C(=O)OCc2c1cc1n(c2=O)Cc2c-1nc1cc(F)c(C)c3c1c2[C@@H](N)CC3	3.7 nM (active)	5.3 nM (active)	4.2 nM (active)	3 nM (active)	4.2 nM (active)	8.3 nM (active)	3.7 nM (active)						
